Results filed as inconclusive are left out. Entries that show only a call come without a potency. Calls of active or inactive are those of the source. The call rests on the fitted dose curve; in most records, active means well fitted inhibition curve with a large enough effect; inconclusive means small, poorly fitted or top-dose-only effect; inactive means no such curve, though single readings can be large or run the other way.
Test: Counterscreen for APE1 Inhibitors: Fluorescent Dye Displacement Validation Assay (AID 1707)
Conditions: fluorescent dye displacement from DNA; series mostly up to 57.1 µM
Excerpt: In order to distinguish true inhibitors of DNA-processing enzymes from promiscuous DNA-binding compounds among screening assay hits, we developed a homogeneous and miniaturized assay based on fluorescent dye displacement test as originally described by Tse and Boger (Accounts of Chemical Research (2004) 37: 61-69). The assay is based on the strong enhancement of fluorescence when Thiazole Orange (ThO) binds to double-stranded DNA: conversely, in the presence of a DNA-binding compound, Thiazole Orange is displaced from the DNA and its fluorescence is reduced.
Buffer. 50 mM Tris-HCl (pH7.5) containing 50mM NaCl, 2 mM MgCl2, and 0.01% Tween-20.
Buffer containing 250 nM ThO in columns 3 and 4 as negative control (no dsDNA).
Reaction mixture: 250 nM ThO and 50 nM dsDNA at final concentration dispensed throughout the plate: in columns 1, 2, 5-48. Column 1 is neutral (100% activity).
5''TAMRA- TC ACC FTC GTA CGA CTC
3'' AG TGG GAG CAT GCT GAG
where F denotes tetrahydrofuran.
Control: Pintool transfer of control compound WB64 (W4761, Sigma-Aldrich) to column 2 of all assay plates as a two-fold 16-point dilution in duplicate (concentration range 5.75 uM - 0.175 nM).
Four uL of reaction mixtures were dispensed to 1536-well Greiner black solid bottom plates. Compounds (23 nL) were transferred […] in order to measure the endpoint fluorescence using 480 nm excitation and 540 nm emission fluorescence protocol.
With CC(C)C(=O)Nc1ccc([N+](=O)[O-])c(C(F)(F)F)c1 the Potency was “inactive”.
For NC(CO)C(=O)NNCc1ccc(O)c(O)c1O (stereo not given), the Potency was “inactive”.
With Cc1ccccc1N1C(=O)c2cc(S(N)(=O)=O)c(Cl)cc2NC1C (stereo not given) the Potency was “inactive”.
In the case of CN1C2CCC1CC(OC(=O)C(CO)c1ccccc1)C2 (stereo not given), the Potency is reported as “inactive”.
For CCCCc1oc2ccccc2c1C(=O)c1cc(I)c(OCCN(CC)CC)c(I)c1, the Potency was “inactive”.
For Cn1ccc2cc3c(cc21)CCN3C(=O)Nc1cccnc1, the Potency was “inactive”.
In the case of NC(=O)OCC(COC(N)=O)c1ccccc1, the Potency is reported as “inactive”.
For COc1cc2c(c(OC)c1OC)-c1ccc(OC)c(=O)cc1[C@@H](NC(C)=O)CC2, the Potency was “inactive”.
In the case of NC12CC3CC(CC(C3)C1)C2, the Potency is reported as “inactive”.
With CCCNCC(O)COc1ccccc1C(=O)CCc1ccccc1 (stereo not given) the Potency was “inactive”.
For COc1ccc2[nH]cc(CCNC(C)=O)c2c1, the Potency was “inactive”.
For CN1C(C(=O)Nc2ccccn2)=C(O)c2ccccc2S1(=O)=O, the Potency was “inactive”.
In the case of OCCN1CCN(CCCN2c3ccccc3Sc3ccc(C(F)(F)F)cc32)CC1, the Potency is reported as “inactive”.
For CN(C)CCC=C1c2ccccc2C=Cc2ccccc21, the Potency was “inactive”.
For Cc1cn([C@H]2C=C[C@@H](CO)O2)c(=O)[nH]c1=O, the Potency was “inactive”.
With Nc1nnc(-c2cccc(Cl)c2Cl)c(N)n1 the Potency was “inactive”.
For NS(=O)(=O)c1cc2c(cc1Cl)NCNS2(=O)=O, the Potency was “inactive”.
In the case of CCOC(=O)Nc1ccc(NCc2ccc(F)cc2)nc1N, the Potency is reported as “inactive”.
With CC(C)Cc1ccc(C(C)C(=O)O)cc1 (stereo not given) the Potency was “inactive”.
For Cc1ccc(C(=O)Nc2ccc(S(=O)(=O)O)c3cc(S(=O)(=O)O)cc(S(=O)(=O)O)c23)cc1NC(=O)c1cccc(NC(=O)Nc2cccc(C(=O)Nc3cc(C(=O)Nc4ccc(S(=O)(=O)O)c5cc(S(=O)(=O)O)cc(S(=O)(=O)O)c45)ccc3C)c2)c1, the Potency was 4.47 µM (active).
With CN(C)CCOC(c1ccccc1)c1ccccc1 the Potency was “inactive”.
In the case of Fc1ccc([C@@H]2CCNC[C@H]2COc2ccc3c(c2)OCO3)cc1, the Potency is reported as “inactive”.
In the case of NCCCCCC(=O)O, the Potency is reported as “inactive”.
For CC(COc1ccccc1)N(CCCl)Cc1ccccc1 (stereo not given), the Potency was “inactive”.
With CCC1(C)CC(=O)NC1=O (stereo not given) the Potency was “inactive”.
In the case of COc1ccc2c(c1)c(CC(=O)O)c(C)n2C(=O)c1ccc(Cl)cc1, the Potency is reported as “inactive”.
For CC(C)NCC(O)c1ccc(O)c(O)c1 (stereo not given), the Potency was “inactive”.
With CN(C)CCCN1c2ccccc2CCc2ccc(Cl)cc21 the Potency was “inactive”.
With CC1COc2c(N3CCN(C)CC3)c(F)cc3c(=O)c(C(=O)O)cn1c23 (stereo not given) the Potency was “inactive”.
With CN(C)c1nc(N(C)C)nc(N(C)C)n1 the Potency was “inactive”.
In the case of O=c1[nH]cc(F)c(=O)[nH]1, the Potency is reported as “inactive”.
For Cn1c(=O)c2c(ncn2C)n(C)c1=O, the Potency was “inactive”.
For CC[N+](CC)(CC)CCOc1cccc(OCC[N+](CC)(CC)CC)c1OCC[N+](CC)(CC)CC, the Potency was “inactive”.
In the case of CC(C)(Oc1ccc(C2CC2(Cl)Cl)cc1)C(=O)O (stereo not given), the Potency is reported as “inactive”.
For Nc1c2c(nc3ccccc13)CCCC2, the Potency was “inactive”.
In the case of NCCc1cnc[nH]1, the Potency is reported as “inactive”.
With O=C(c1ccc(F)cc1)C1CCN(CCn2c(=O)[nH]c3ccccc3c2=O)CC1 the Potency was “inactive”.
In the case of CNCCCC12CCC(c3ccccc31)c1ccccc12, the Potency is reported as “inactive”.
In the case of CC(CCc1ccc(O)cc1)NCCc1ccc(O)c(O)c1 (stereo not given), the Potency is reported as “inactive”.
With O=C(C1CCCCC1)N1CC(=O)N2CCc3ccccc3C2C1 (stereo not given) the Potency was “inactive”.

— PubChem BioAssay (NCATS)
Potency means the concentration at half of the fitted maximal effect.
